In PubChem BioAssay AID602440 (Sanford-Burnham Center for Chemical Genomics, 2012):
In all, about 360,000 compounds went through this assay and about 2,300 (0.64%) were called active. The sample holds actives, similar compounds and a random draw of the others, so the mix is not that of the screen. Values without a mark were called inactive. Rule as the data show it: active = inhibition mostly above about 40% (no sharp cut-off); inactive = mostly below about 27%.

molecular target: Sentrin-specific protease 8 (Homo sapiens) (UniProt Q96LD8); assay: human SENP8 protease inhibitors, primary screen, biochemical, fluorescence, Nedd8 protein substrate, uHTS (AID 602440); conditions: recombinant SENP8, Nedd8 substrate fluorescence; at 20 µM; active compounds read high
Sequence (Q96LD8 whole entry, looked up): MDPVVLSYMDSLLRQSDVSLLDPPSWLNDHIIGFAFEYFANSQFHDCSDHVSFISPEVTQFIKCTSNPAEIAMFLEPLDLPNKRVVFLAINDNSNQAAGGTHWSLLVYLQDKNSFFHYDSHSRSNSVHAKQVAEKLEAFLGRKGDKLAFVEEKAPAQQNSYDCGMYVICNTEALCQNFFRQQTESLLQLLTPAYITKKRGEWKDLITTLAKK

| SMILES | inhibition |
| --- | --- |
| CC(C)N(C(=O)Cn1cc(S(=O)(=O)CC(=O)N2CCOCC2)c2ccccc21)C(C)C | 5.7% |
| CCn1c2ccc(F)cc2c2nnc(SCCN3CCOCC3)nc21 | 11.3% |
| CN1CCN(CC(=O)C23CC4CC(CC(C4)C2)C3)CC1 | 8% |
| COCCNc1nc(-n2nc(C)cc2C)nc2sc3c(c12)CCCC3 | -415% |
| CC(C)CC(=O)N=C1SC2CS(=O)(=O)CC2N1CCc1ccccc1 (configuration not stated) | 42% (active) |
| CCOCCCNC(=O)c1c[nH]c2cc(C)ccc2c1=O | 5.8% |
| CCOc1ccc(C(=O)CCN2CCOCC2)cc1 | 5.4% |
| CC(C)(C)NC(=O)NC(=O)COC(=O)C1(C)CC1(Cl)Cl (configuration not stated) | 12.9% |
| O=C(N/N=C/c1ccc(Br)o1)c1cncc(Br)c1 | -18.2% |
| Cc1ccc(S(=O)(=O)N/N=C(\c2ccccc2)C2CC2)cc1 | 3.3% |
| Cc1nc2nc(SCC(=O)c3ccccc3)[nH]c2cc1Br | 13.3% |
| CCCCN1CC(C)(C)[C@H](CC(=O)Nc2ccc(Br)cc2)C1=O | 15.8% |
| O=C(CNCc1ccc(Cl)cc1)Nc1cccc(C(=O)O)c1 | 23% |
| CCN1C(=O)[C@H]2[C@@H](c3ccc(C(F)(F)F)cc3)N[C@]3(CCCN(Cc4ccc(Br)cc4)C3=O)[C@H]2C1=O | 3.9% |
| O=C(c1cccc(F)c1)N1CCC(O)(c2cccnc2)CC1 | 18.5% |
| COCCCNC(=O)CNC(=S)N(Cc1cc(OC)c(OC)c(OC)c1)C1CCCC1 | 4.9% |
| Cc1cc(C)n2nc(C(=O)OCC(=O)N(C)CC(=O)Nc3ccc(F)cc3)nc2n1 | 3.2% |
| Cc1[nH][nH]c(=O)c1C(c1ccc(-c2ccc(Cl)cc2)o1)c1c(C)[nH][nH]c1=O | 63.5% (active) |
| CCCCNC(=S)N/N=C1\CCCCc2ccccc21 | 21.8% |

| SMILES | inhibition |
| --- | --- |
| COc1cc(C(=O)NC2CCN(Cc3ccccc3)CC2)cc(Cl)c1OC(C)C | 3.3% |
| Cc1cc([N+](=O)[O-])ccc1NCc1cccc([N+](=O)[O-])c1 | 29.2% |
| COc1ccc(Br)cc1/C=N/Nc1ccc(S(=O)(=O)Nc2ccccc2C(=O)O)cc1[N+](=O)[O-] | 46.4% (active) |
| O=C1OCCN1C(=O)[C@H]1[C@H](c2ccc(Cl)cc2)C(c2cccc(Cl)c2)=NN1c1ccc(Br)cc1 | -366% |
| O=C1CCCC(O)=C1N=Nc1ccc(S(=O)(=O)N2CCOCC2)cc1 | 43.2% (active) |
| CC(=O)N1C(=O)/C(=C2\SC(=S)N(NC(=O)c3ccc(O)cc3)C2=O)c2ccccc21 | 53.5% (active) |
| COC(=O)c1nc2n(n1)C(c1ccc([N+](=O)[O-])cc1)C(C(=O)Nc1ccc(Cl)cc1)=C(C)N2 (configuration not stated) | 18.3% |
| OCC1(Cc2ccccc2)CCN(Cc2cc3ccccc3o2)CC1 | 3.7% |
| Cc1ccc(-n2nc3c(=O)n(C(C)C(=O)NCc4ccc5c(c4)OCO5)nc(C)c3c2C)cc1 (configuration not stated) | 3.2% |
| O=C(C/C(=N\NC(=O)c1ccccc1Br)C(F)(F)F)c1cccs1 | 25.6% |
| COc1ccc(S(=O)(=O)N/N=C\c2ccc(OC)c(COc3ccc(C)cc3[N+](=O)[O-])c2)cc1 | 10.6% |
| CNC(=O)C[C@H]1C(=O)N(Cc2ccccc2)C[C@@H]1CSC | -6.3% |
| COc1cccc(Nc2nnc(SCC(=O)N3CC(=O)Nc4ccccc43)s2)c1 | -6.6% |
| O=C(c1ccccc1)c1ccc(OC(=O)N2CCCC2)cc1 | 22.4% |
| O=[N+]([O-])c1ccccc1NCc1ccccc1Cl | 46.6% (active) |
| CN(C)c1ccc(/C=C/C(=O)c2ccc(O)cc2)cc1[N+](=O)[O-] | 47.5% (active) |
| O=S(=O)(O)CCN1CCOCC1 | 24.3% |
| CCN1CCC(O)(/C=C/c2ccc(C)cc2)C(C(=O)/C=C/c2ccc(C)cc2)C1 (configuration not stated) | 16.7% |
| CC(C(=O)NC1CCCC1)N1CCN(S(=O)(=O)c2ccccc2Cl)CC1 (configuration not stated) | 7.4% |

| SMILES | inhibition |
| --- | --- |
| Cn1c(=O)[nH]c(=O)c2c1nc(CN(Cc1ccccc1)Cc1ccccc1)n2CCN1CCOCC1 | 17.1% |
| O=C1c2ccccc2-c2ccccc2NC1O (configuration not stated) | 14.1% |
| Oc1cccc(C2c3[nH]c4ccccc4c3CCN2Cc2cnn(-c3ccccc3)c2)c1 (configuration not stated) | -56.9% |
| Cc1cccc(N2CC(C(=O)Nc3ccccc3N3CCCC3)CC2=O)c1C (configuration not stated) | 14.3% |
| C/C(=N\Nc1ccccc1)c1cccs1 | -20.5% |
| O=S(=O)(c1ccc(-c2ccccc2)cc1)N1CCCC1 | 7.9% |
| O=[N+]([O-])c1ccc(N2CCN(S(=O)(=O)c3ccc4ccccc4c3)CC2)cc1NCc1ccco1 | 28.5% |
| CCCc1cc(=O)[nH]c(SCC(=O)c2c(N)n(CC(C)C)c(=O)n(C)c2=O)n1 | 2.3% |
| COC(=O)C1=C(C)N(C)C(=S)NC1c1cc(OC)ccc1OC (configuration not stated) | 10% |
| C[C@H]1CN([C@@H](C)CO)C(=O)CCCn2cc(nn2)CO[C@@H]1CN(C)S(=O)(=O)c1ccc(-n2cccn2)cc1 | 8.3% |
| Cc1cc2c(cc1C)N(C(=O)CN1C(=O)c3ccccc3C1=O)C(C)(C)c1ssc(=S)c1-2 | 41.6% (active) |
| COc1cccc(NC(=O)CN(C)CC(=O)c2c(N)n(Cc3ccccc3)c(=O)n(C)c2=O)c1 | 0.5% |
| CCN1N=C(c2ccccc2)CCC1=O | 8.8% |
| CCc1cccc(C)c1NC(=O)COC(=O)CC1CCCC1 | 40.9% (active) |
| COC(=O)c1ccc2c(=O)n(CCN3CCOCC3)c(SCC(=O)Nc3cccc(OC)c3)nc2c1 | 14.9% |
| CCN(CC)CCCNC(=O)CCn1nc(-c2ccc(Cl)cc2)ccc1=O | 13.2% |
| CCCCOc1ccc(C(=O)NCC(=O)OCC(=O)N2CCN(S(=O)(=O)c3ccc(C)cc3C)CC2)cc1 | 7.7% |
| Cc1sc2ccccc2c1CNC[C@H]1O[C@@H](n2ccc(=O)[nH]c2=O)[C@H](O)[C@@H]1O | 50.2% (active) |
| CCOC(=O)C1CCCN(C(=O)c2ccc(C)c(S(=O)(=O)N3CCCCC3)c2)C1 (configuration not stated) | 4.6% |
